ALDH1A1 block – inhibitors of human aldehyde dehydrogenase 1A1; Potency, µM (series often up to 75.3 µM), inactives show at the highest dose activity, negative = inhibition, actives largely listed as inhibitors; Purified ALDH1A1, NADH fluorescence, propionaldehyde substrate; hit rate 7.3% among 220,000;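 note: potency is the fitted concentration of half-maximal effect; plate controls were no enzyme wells and a reference inhibitor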
Target sequence (P00352 whole entry, looked up): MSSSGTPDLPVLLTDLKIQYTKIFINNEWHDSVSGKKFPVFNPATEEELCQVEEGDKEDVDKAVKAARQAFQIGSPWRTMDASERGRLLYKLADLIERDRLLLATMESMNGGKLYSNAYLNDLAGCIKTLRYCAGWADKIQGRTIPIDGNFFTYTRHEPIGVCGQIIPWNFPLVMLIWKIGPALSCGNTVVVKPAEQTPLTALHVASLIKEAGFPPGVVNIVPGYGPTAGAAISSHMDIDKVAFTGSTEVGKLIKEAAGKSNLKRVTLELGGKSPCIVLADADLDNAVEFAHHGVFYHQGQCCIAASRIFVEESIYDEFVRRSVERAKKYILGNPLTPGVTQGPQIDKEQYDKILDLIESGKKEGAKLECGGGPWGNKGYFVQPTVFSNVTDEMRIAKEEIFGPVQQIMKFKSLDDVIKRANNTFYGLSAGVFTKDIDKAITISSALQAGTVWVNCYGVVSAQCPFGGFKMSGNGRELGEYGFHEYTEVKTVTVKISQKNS
IMPase inh – IMPase inhibition in cells; P97697; CHO-M1 cells, IP1 accumulation, HTRF TR-FRET ratio; inhibition (IP1 accumulation), % at 46.1 µM; 120,000 tested, under 10 active; active = well fitted curve in the direction sought with a large enough effect in the signal ratio, not every such curve was filed as active; inconclusive = small, poorly fitted or top-dose-only effect, or a change in a side signal; inactive = no such curve, though single readings can be large or run the other way; the % refers to the signal ratio;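 note: cells stimulated with carbachol in lithium chloride buffer; plate controls were DMSO basal wells for no effect and reference inhibitor wells for full effect; higher means more IMPase inhibition seen as more IP1 and lower FRET ratio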
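Seeded CHO-M1 cells were dosed with compound at up to 46 uM, stimulated with carbachol for 30 min, then lysed in IP-One detection reagents. Higher IP1 lowers the TR-FRET signal.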
IMPase Li cell – membrane-permeable IMPase blocker, potentiated with lithium; CHO-M1 cells, IP1 TR-FRET (IP-One), carbachol + lithium; Potency, µM (doses to about 59.4 µM), for the others: at the highest dose activity, negative = IMPase inhibition, hits mostly inhibitors; hit rate 0.35% among 210,000; AID 1457; active = well fitted inhibition curve with a large enough effect; inconclusive = small, poorly fitted or top-dose-only effect; inactive = no such curve, though single readings can be large or run the other way;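 note: IP1 builds up when IMPase is blocked and the TR-FRET signal falls; potency is the fitted concentration of half-maximal effect; plate controls were basal vehicle for no effect and high inhibitor control for full effect; nearly all actives have a fitted effect of over 50% in size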
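CHO cells stably expressing M1 receptor (2000/well) were cultured 16–30 h, then exposed to compounds with a small lithium addition for 30 min at 37C. IP1 was measured by TR-FRET competition; AC50 from Hill fits.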
HPGD block – inhibitors of human 15-hydroxyprostaglandin dehydrogenase (HPGD); hit rate 4.3% among 150,000; purified HPGD, NADH fluorescence kinetic, PGE2 substrate; AID 894; Potency, µM, inactives show at the top dose activity change, negative = inhibition, actives largely listed as inhibitors; P15428; note: potency is the fitted concentration of half-maximal effect
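20 nM HPGD preincubated 15 min at room temperature with compound in 50 mM Tris-HCl pH 8, 0.01% Tween 20. Started with 1 mM NAD+ and 30 uM prostaglandin E2; NADH fluorescence (360/450 nm) read 5 times over 30-s intervals, last minus first.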
PNC assembly inh – blocks assembly of the perinucleolar compartment. PC3M PTB-GFP, PNC prevalence imaging, 16 h; hits give low values. activity change (PNC), negative = inhibition, % at 10 µM. hit rate 3.1% among 140,000. AID 2417;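 active = readout at or below -70, meaning at least 70% loss of cells showing the perinucleolar compartment, a nuclear body marking cancer cells; inconclusive = readout between -30 and a set limit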;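 note: plate controls were DMSO wells for no effect and camptothecin positive control wells for full effect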
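PC3M cells stably expressing PTB-GFP, 750–1000 cells/well, treated 16 h at 37 °C with compound (23 nl of library stock), in duplicate. After paraformaldehyde fixation and Hoechst stain, imaged at 20x; PNC prevalence scored by image analysis.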
* hit, by the source's call; u = inconclusive; x = no result given; [ ] = dose if it differs, or a comment. Sampled rows, rich in hits. Any-hit rate of the full collection: about 11%. Unless noted, calls come from the whole dose curve; as a rule, active = well fitted inhibition curve with a large enough effect (not every such curve was filed as active); inconclusive = small, poorly fitted or top-dose-only effect, or another doubt; inactive = no such curve, though single readings can be large or run the other way. Unless noted, % is set by controls: 0 for no effect and ±100 for the full control effect.

SMILES	ALDH1A1 block	IMPase inh	IMPase Li cell	HPGD block	PNC assembly inh
COc1ccc(C2=CC(=O)OC3(CCCC3)O2)cc1	13µM*	1	3%[38.3 µM]	-5%	-19
CCNC(=O)c1c(O)c2ccccc2[nH]c1=O	-1%	6	20%[38.3 µM]	-7%	-12
CCCc1cc(=O)[nH]c(SCc2cc(Cl)ccc2OC(F)F)n1	-1%	7	-8%[38.3 µM]	14µM*	21
COc1ccc(-n2c(=O)c(CCc3ccccc3)nc3cnc(N4CCNCC4)nc32)cc1	u	x	33%	u	x
COc1ccccc1C(=O)Nc1ccc2nc(SCC(=O)N(C)C)sc2c1	-8%	x	-6%	-5%	-114*
Nc1nc2c(ncn2C2CC(O)C(CO)O2)c(=O)[nH]1 (configuration not stated)	-5%	x	2%	-3%	x
COc1ccc(CNc2nc(SCC(=O)NCc3ccco3)nc3ccccc23)cc1	u	3	18%	10µM*	u
CCN1CCN(CC(=O)Nc2ccc(Cl)c(S(=O)(=O)N(C)C)c2)CC1	3.5µM*	x	15%	x	x
CCOC(=O)c1ccc(N/C=C/C(=O)c2ccc(OC)c(OC)c2)cc1	-2%	-8	-9%[38.3 µM]	-29%	u
CN1CCN(C(=O)c2cc(-c3cccc(Cl)c3)on2)CC1	4.5µM*	-1	x	x	-26
COc1ccc(N(CCC#N)C(=O)/C(C#N)=C/c2cccs2)cc1	14µM*	x	6%	x	x
COc1ccc(Cl)cc1C(=O)Nc1ccc2oc(-c3ccc(C(C)(C)C)cc3)nc2c1	x	-12	x	x	x
CC1(C)CC(=O)c2sc(NC(=O)c3cccs3)nc2C1	16µM*	-12	1%	-8%	-10
Cc1cc(Cl)ccc1OCC(=O)NCc1ccncc1	-3%	-12	-8%[38.3 µM]	-10%	72
COc1ccc(O[C@H]2C=C[C@@H](c3ccccc3)O[C@@H]2COC(=O)CC/C(C)=N/OC[C@@H](O)COCc2ccco2)cc1	10µM*	x	19%	-17%	-2
COc1ccccc1N1CCN(CCCNC(=O)c2nnc(Cc3c(F)cccc3Cl)o2)CC1	x	3	x	x	x
CN=c1scc(-c2ccco2)n1/N=C/c1ccc(O)c(O)c1	28µM*	x	17%	x	x
CCOCC(=O)Nc1nc2ccc(C)cc2s1	13µM*	-4	5%	-9%	-100*
CN(/C=C/c1c([N+](=O)[O-])c(=O)n(C)c(=O)n1C)c1ccccc1	4%	x	7%	x	x
Cc1cccc(N2C(=O)CC(Sc3ccccc3C(=O)O)C2=O)c1 (configuration not stated)	5µM*	-1	10%	-12%	-14
CN(CC(=O)Nc1ccc(S(=O)(=O)N2CCCC2)cc1)Cc1ccc(Cl)cc1Cl	u	x	7%	-13%	15
CN(C)S(=O)(=O)c1ccc(C(=O)OCC(=O)c2ccc3c(c2)NC(=O)CO3)cc1	-1%	x	x	x	x
O=c1c(-c2cc(F)cc(F)c2)nc2cncnc2n1Cc1ccc(F)cc1	u	x	5%	-17%	x
Cc1ccccc1OCC(=O)NCc1ccccc1	-4%	x	-2%	x	x
COc1ccc2c(c1OC)C(Cc1ccccc1)N1CCc3cc4c(cc3C1=C2)OCO4 (configuration not stated)	u	14	14%	u	x
SMILES	ALDH1A1 block	IMPase inh	IMPase Li cell	HPGD block	PNC assembly inh
CCN(CC)S(=O)(=O)c1ccc(NN)nc1	-7%	x	1%	x	x
CC1(C)CC(c2nc(-c3ccc([N+](=O)[O-])cc3)cs2)CCO1 (configuration not stated)	16µM*	x	4%	x	x
COC(=O)c1ccc(CNCC(=O)Nc2ccc(C(=O)OC)cc2)cc1	-5%	x	-4%	28µM*	17
COc1ccc(-c2nc3cnc(N4CCN(C)CC4)nc3n(Cc3cccs3)c2=O)cc1	-5%	x	26%	x	x
O=C(CCSCc1cccc(Cl)c1)NC1CCCC1	12%	8	0%	14µM*	-14
CCCCc1ccc(N2C(=O)[C@@H]3C(CC(N)=O)NC4(C(=O)Nc5ccc(F)cc54)[C@@H]3C2=O)cc1 (some centres not stated)	14µM*	6	-2%[38.3 µM]	-12%	-7
COC(=O)c1ccc(C(NC(=O)OCc2ccccc2)/C(I)=C/[C@@H](C)C(=O)Nc2ccccc2)cc1 (some centres not stated)	3%	x	3%	-25%	x
Cc1cc(C)nc(NS(=O)(=O)c2ccc(NC(=O)CN3C(=O)C4CC=CCC4C3=O)cc2)n1 (configuration not stated)	32µM*	x	11%	x	x
CC(=O)Nc1sc(NC(=O)c2ccccc2)nc1-c1cccs1	5%	-6	-8%[38.3 µM]	-6%	-3
COc1ccc(-c2coc3cc4oc(=O)cc(-c5ccccc5)c4cc23)cc1F	5%	6	4%	u	-111*
CCN(CC(=O)Nc1ccc2c(c1)OCCO2)Cc1cc(=O)n2ccsc2n1	20µM*	x	-12%	x	x
COc1cccc(CN(C)C(=O)c2ccc(S(=O)(=O)N3CCCC3)cc2)c1OC	11µM*	-4	9%[38.3 µM]	-5%	10
O=C1c2oc3ccccc3c(=O)c2C(c2cccc(F)c2)N1CCCO (configuration not stated)	14µM*	-3	-13%[38.3 µM]	1%	19
O=Cc1c[nH]c2ccc(S(=O)(=O)N3CCOCC3)cc12	-15%	x	-12%	-11%	2
CC(=O)c1ccc(N2CCN(C(=O)c3ccco3)CC2)c(F)c1	3.5µM*	-4	2%[38.3 µM]	16µM*	38
COCCNC(=O)/C(C#N)=C/c1ccc(N2CCOCC2)o1	32µM*	x	29%	u	47
CC(C)N1C(=O)S/C(=C/c2cccnc2)C1=O	13µM*	-3	7%[38.3 µM]	1%	-17
COc1ccc(C(=O)CCNc2ccc(C)c(Cl)c2)cc1	3.2µM*	4	3%	0%	-18
CCOC(=O)c1c(NC(=O)C(Sc2ccccc2)c2ccccc2)sc(C(=O)N(C)C)c1C (configuration not stated)	-10%	x	14%	-19%	u
CC(=O)Nc1nonc1-n1nnc(C(=O)NCc2ccccc2)c1C	11µM*	-2	35%[38.3 µM]	u	u
O=C(NCCCN1CCCC1)C1CCN(C(=O)c2cc3sccc3n2Cc2ccc(F)cc2)CC1	u	2	34%[38.3 µM]	-3%	21
Cc1cc(C)c2nc(N3CCC(C(=O)N4CCN(c5ncccn5)CC4)CC3)sc2c1	u	-1	9%[38.3 µM]	-9%	13
